Some of the results follow. Unmarked numbers belong to inactive results. Calls of active or inactive are those of the source.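 The calls were made as follows: active = mean inhibition above the hit cutoff derived in the earlier primary screen (cut at about 25% in these data); inactive = the rest.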
assay: reduced survival of JAK2V617F-driven Ba/F3 cells – cell-based, Ba/F3 EpoR-JAK2V617F, luminescence, triplicate, JAK2V617F inhibitor project, confirmation (AID 1521); details: Ba/F3 EpoR-JAK2V617F viability, CellTiter-Glo luminescence; at 5.6 µM; active compounds read high;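 also: 0% = DMSO-treated cells and 100% = JAK inhibitor I control wells; higher means lower luminescence from reduced cell ATP and viability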

SMILES	inhibition
CN(Cc1ccc2nsnc2c1)Cc1nc(Cc2cccc(F)c2)no1	7.27%
CCC1CCCCN1CCCNC(=O)c1cc2c(Cl)nc3ccccc3c2s1 (stereo not drawn)	12.1%
Cc1ccc(NC(=S)N(CCCN2CCC(C)CC2)Cc2ccco2)cc1	52.5% (active)
c1ccc2c(c1)CSc1sccc1C2=C1CCNCC1	57.9% (active)
Cc1cccc(NC(=O)c2ccc([N+](=O)[O-])o2)c1	84.7% (active)
COc1cc(OC)cc(C(=O)N[C@H](C(=O)Nc2nc3ccccc3[nH]2)C(C)C)c1	99.1% (active)
COc1ccc(OC)c(Nc2nc(-c3ccc(O)c(O)c3)cs2)c1	99% (active)
Cc1ccc(S(=O)(=O)C2(S(=O)(=O)c3ccc(C)cc3)CCCC2)cc1	62.1% (active)
CCCc1nc2ccccc2c(=O)n1/N=C/c1ccc(O)c(O)c1	67.2% (active)
Cc1ccc(C2=NN(C)c3nc4ccccc4n3C2)cc1	-7.33%
COc1ccc(-c2csc(Nc3ccc(O)cc3)n2)cc1	97.2% (active)
COc1cc(OC)c(C(=O)NC2CCCCCC2)cc1OC	18.7%
O=C(CCl)N(Cc1cccc([N+](=O)[O-])c1)c1cccc(Cl)c1	99.7% (active)
O=C(CCl)Nc1ccc(Sc2ccc(NC(=O)CCl)cc2)cc1	99.7% (active)
CCCn1c(NC(=O)C23CC4CC(CC(O)(C4)C2)C3)nc2ccccc21	-6.61%
O=c1oc2ccccc2cc1-c1cn(-c2ccccc2)c(=S)[nH]1	92.7% (active)
Cn1c(CCN2CCCCCC2)nc2cc(NC(=O)Nc3ccccc3)ccc21	-1.25%
N#C/C=C\Oc1ccc(Cl)cc1N	39.2% (active)
CSCC(=O)N1CCCC(C(=O)c2cc(F)ccc2F)C1 (stereo not drawn)	-9.05%
CCn1c(/C=C/c2ccc([N+](=O)[O-])o2)nc2ccccc2c1=O	99.1% (active)
Oc1ccc(/C=N/Nc2ccc(C(F)(F)F)cn2)cc1O	99.2% (active)
COc1ccc(Cc2nnc(N/N=C/c3ccccc3O)[nH]c2=O)cc1OC	98.9% (active)
COc1ccccc1N1CCN(Cc2ccc(OC)c3ccccc23)CC1	31.5% (active)

From PubChem BioAssay AID1521 (The Scripps Research Institute Molecular Screening Center, 2009)
